Screening data (PubChem BioAssay)
An excerpt weighted towards active compounds, which were near 6% of everything screened.
D1 ag – agonists of human D1 dopamine receptor; 360,000 tested, 1% active; HEK293 T-REx D1 cells, calcium flux, agonist mode; AID 504660; activation, % at 2 µM; in the data active means activation above about 30%
Target sequence (P21728 whole entry, looked up): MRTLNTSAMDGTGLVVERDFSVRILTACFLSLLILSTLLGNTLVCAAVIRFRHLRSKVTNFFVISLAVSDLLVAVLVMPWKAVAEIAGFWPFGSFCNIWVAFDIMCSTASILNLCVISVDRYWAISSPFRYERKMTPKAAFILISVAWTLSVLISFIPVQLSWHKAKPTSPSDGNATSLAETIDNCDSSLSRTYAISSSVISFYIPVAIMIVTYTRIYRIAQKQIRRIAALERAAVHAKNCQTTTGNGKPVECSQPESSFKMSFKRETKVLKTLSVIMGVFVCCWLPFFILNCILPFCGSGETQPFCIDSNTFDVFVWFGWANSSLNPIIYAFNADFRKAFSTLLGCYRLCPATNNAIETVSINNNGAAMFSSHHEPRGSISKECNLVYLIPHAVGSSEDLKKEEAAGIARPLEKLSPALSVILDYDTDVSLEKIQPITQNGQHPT
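Tetracycline-induced HEK293 TREx D1 cells, force-coupled to calcium signalling, were dye-loaded with a no-wash calcium kit. Compound was pin-added after a 10 s baseline. Fluorescence was read kinetically at 1 cycle/s for 180 s, with calcium rises flagged as agonism.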
DRD3 antagonist – D3 dopamine receptor (human) antagonism; P35462; D3R cells, DiscoveRx beta-arrestin luminescence, antagonist mode; hits give low values; max response, negative = inhibition, %; 360,000 tested, 2.5% active; in the data active means max response below about -50%; inconclusive means no clear call, values can overlap the other calls
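Cells plated overnight at 1500 cells/well, then exposed to library compounds with dopamine controls for 90 minutes at 37 degrees C. DiscoveRx reagent added for 30–60 minutes at room temperature; luminescence read, quantitative HTS format.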
Chronic BCR inh – inhibitors of chronic active B-cell receptor signaling; ABC-DLBCL IkBa-CBG/CBR reporter, luminescence ratio, 4 h; Potency, µM (series often up to 46.1 µM), usual class: inhibitors; 340,000 tested, 0.05% active; AID 493014; active means well fitted inhibition curve with a large enough effect in the signal ratio, with a control signal flat, not every such curve was filed as active; inconclusive means small, poorly fitted or top-dose-only effect, or effect the other way, or a change in a side signal; the % refers to the signal ratio
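TMD8 human ABC-DLBCL cells with doxycycline-inducible IκBα–green luciferase fusion and unfused red luciferase, in 0.5% FBS medium; compounds up to 46 uM, 4 h at 37C. Green/red luminescence ratio, filter-overlap corrected, fitted to concentration-response curves.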
D3 ag – D3 dopamine receptor (human) agonism. 410,000 tested, 0.58% active. D3R DiscoveRx beta-arrestin cells, luminescence, 90 min. max activation, %; in the data active means max activation above about 30%
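Agonist-mode cell screen: cells plated at 1500/well and incubated overnight at 37 °C, then exposed to library compounds for 90 min at 37 °C. Detection reagent was added for 30–60 min at room temperature, and luminescence was read.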
D1 PAM – enhances dopamine response at the human D1 receptor. HEK293 TREx D1 cells, calcium flux, dopamine EC20 potentiation. 360,000 tested, 0.036% active. potentiation, % at 10 µM. AID 504651; in the data active means potentiation above about 30%
D1 antag – human D1 dopamine receptor antagonism; HEK293 TREx D1 cells, calcium flux, dopamine EC80; hits give low values; 360,000 tested, 3.2% active; P21728; AID 504652; activity change, negative = inhibition, % at 10 µM; in the data active means activity change below about -30%
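Compound effects on dopamine-evoked calcium signalling were measured in tetracycline-induced HEK293 Trex D1 cells. Dopamine at EC80 followed a 180 s compound pre-read, and fluorescence was tracked kinetically for 180 s more.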
Of the large screens only hits and unclear results are named; the others gave an inactive call.

CCCC1=NN(c2ccc([N+](=O)[O-])cc2)C(=O)/C1=C/N(C)C	Chronic BCR inh inconclusive
CCC(CO)Oc1cc(NCc2ccc(O)cc2)c2ncn(C(C)C)c2c1 (stereo not given)	Chronic BCR inh inconclusive (no result: D1 ag, D1 PAM, D1 antag)
CCOC(=O)c1ccccc1NC(=O)Cn1c(=O)n(-c2cccc(C)c2)c(=O)c2c1c1cc(C)ccc1n2C	none (no result: DRD3 antagonist, Chronic BCR inh)
Cc1cc(C)n(-c2nc(NC(C)(C)C)nc(NC(C)(C)C)n2)n1	DRD3 antagonist -62.3
CC1=CC(C)(C)Nc2ccc(OS(=O)(=O)c3ccc(C)cc3)cc21	Chronic BCR inh inconclusive
CCN(CC)S(=O)(=O)c1ccc(-c2csc(=Nc3cccc(C(F)(F)F)c3)n2Cc2ccc3c(c2)OCO3)cc1	none (no result: DRD3 antagonist, Chronic BCR inh)
CNC(=S)N1N=C(c2ccc(C)cc2)CC1c1ccc(OC)cc1 (stereo not given)	D1 antag -40
COc1ccccc1/C=C1\SC(N2CCC(C)CC2)=NC1=O	DRD3 antagonist -65, Chronic BCR inh inconclusive
c1ccc(OCCN2CCN(Cc3nc(-c4ccc5c(c4)OCO5)no3)CC2)cc1	DRD3 antagonist inconclusive, Chronic BCR inh inconclusive, D3 ag 73
COC(=O)c1ccc(NC(=O)C2CCCN(S(C)(=O)=O)C2)cc1 (stereo not given)	Chronic BCR inh inconclusive, D1 antag -33
COC(=O)c1cc2c(=O)c3ccccc3oc2nc1/C=C/N(C)C	D1 ag 76
CN(C)c1ccc(/C=C2\SC(=S)N(Nc3ncc(C(F)(F)F)cc3Cl)C2=O)cc1	D1 ag 168.1, D1 antag -62.9
Cc1cc([N+](=O)[O-])ccc1NC(=O)Cc1ccc(F)cc1	D1 antag -32
O=S(=O)(Nc1cccc(-c2ccc(N3CCOCC3)nn2)c1)c1ccc(F)c(C(F)(F)F)c1	none (no result: DRD3 antagonist, Chronic BCR inh)
COc1ccccc1N(CC(=O)NCCSCc1ccccc1)S(=O)(=O)c1ccc(C)cc1	none
COc1ccc(C2Nc3ccccc3C(=O)N2Cc2ccccc2)cc1COc1ccc(Cl)cc1Cl (stereo not given)	Chronic BCR inh inconclusive (no result: DRD3 antagonist, D3 ag)
O=C(CSC1CC(=O)N(CCc2ccccc2)C1=O)Nc1ccc(Br)cc1 (stereo not given)	none
Clc1cccc(/C=N/N2CCN(Cc3ccccc3)CC2)c1	Chronic BCR inh inconclusive, D1 antag -33
O=c1c2cccnc2[nH]c(=S)n1CCCN1CCN(c2ccc(F)cc2)CC1	DRD3 antagonist -65
COC(=O)c1ccc(CSc2ccc3nnc(-c4cccnc4)n3n2)o1	D1 antag -46 (no result: DRD3 antagonist, D3 ag)
O=C(O)c1ccc(Cn2c(SCc3cc(=O)n4cc(Br)ccc4n3)nc3ccsc3c2=O)cc1	D1 antag -31 (no result: DRD3 antagonist, D3 ag)
COc1ccccc1-c1ccc(/C=C2\C=CC(=O)O2)o1	D1 ag 291.5
CC(C)=CCCC(C)CN(C)CCc1ccccn1 (stereo not given)	DRD3 antagonist -64.3
Cc1ccccc1CNCCCSc1nnnn1C	none (no result: DRD3 antagonist, Chronic BCR inh)
O=C1CS/C(=N/N=C2CCCC2)N1	Chronic BCR inh inconclusive, D1 antag -48
O=C(Nc1cc(-c2nc3cc(Cl)ccc3o2)ccc1Cl)c1cccc2ccccc12	none (no result: DRD3 antagonist, Chronic BCR inh)
COc1ccc(Nc2nc(Nc3ccc(OC)cc3)nc(-n3[nH]c(=O)c(C)c3C)n2)cc1	DRD3 antagonist -58.5, Chronic BCR inh inconclusive
COc1ccccc1CNc1nc2nc(C)c(Cl)c(C)n2n1	none (no result: DRD3 antagonist, Chronic BCR inh)
CCCCCCCN1C(Nc2ccccc2)=NC[C@@H]1Cc1ccccc1	Chronic BCR inh inconclusive
COCCNc1nc(Oc2ccc(C(N)=O)cc2)c2sccc2n1	D3 ag 43 (no result: D1 ag, Chronic BCR inh, D1 PAM, D1 antag)
Cc1c(-n2c(O)c(C3=c4ccccc4=NC3=O)sc2=O)c(=O)n(-c2ccccc2)n1C	none
COc1ccc2c(C)cc(SCC(=O)Nc3nsc(-c4ccccc4C)n3)nc2c1	none (no result: DRD3 antagonist, Chronic BCR inh)
Cc1ccc(CNC(=O)c2ccc3c(c2)NC(=O)C(CS(=O)(=O)Cc2cccc(C)c2)N3)cc1 (stereo not given)	none (no result: DRD3 antagonist, Chronic BCR inh)
